Results taken from the supplement of paper PMC3414501.
Where a name gives a salt, the structure may show the parent alone. Unmarked numbers belong to inactive results. Cut-off read from the data, not from the text of the source: active = 2 or more and inactive = the rest.

Each molecule was assayed on S. cerevisiae BY4741 (wild-type), vegetative growth in YPD (assay: growth sensitivity score (doubling time z-score vs DMSO controls); higher = slower growth, strongly negative scores also mark growth inhibition (complete suppression), active = hit call of the paper).
Summary of the method: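 Saccharomyces cerevisiae strains BY4741 and AD1-9 were seeded in rich medium in microtiter plates at an OD600 of 0.065. Compounds were added at a 1:100 dilution of DMSO stock. Optical density was read every 15 min for 24 hours on a Tecan GENios reader. Average doubling time was the time taken to reach a set generation point divided by generation number, and the growth sensitivity score was (compound mean − DMSO-control mean)/DMSO-control SD, using eight DMSO controls per experiment.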

For `CNCCCC12CCC(c3ccccc31)c1ccccc12` [Maprotilline hydrochloride] (stock concentration (mM, diluted 1:100): 10), the growth sensitivity score was 2.3 (active).

In order of falling growth sensitivity score:
1. CC(=O)SCC(Cc1ccccc1)C(=O)NCC(=O)OCc1ccccc1 (centres undefined) [Acetorphan] (stock concentration (mM, diluted 1:100): 10)  0.93
2. COc1cc(C(=O)NC2CCCNC2)cc(OC)c1OC (centres undefined) [Troxipide] (stock concentration (mM, diluted 1:100): 10.1)  0.38
3. COc1nc(C)nc(Cl)c1NC1=NCCN1 [Moxonidine hydrochloride] (stock concentration (mM, diluted 1:100): 9.2)  0.19
4. CC(C)(C)NC(=O)[C@@H]1CN(Cc2cccnc2)CCN1C[C@@H](O)C[C@@H](Cc1ccccc1)C(=O)N[C@H]1c2ccccc2C[C@H]1O [Indinavir sulphate] (stock concentration (mM, diluted 1:100): 8.6)  0
5. CCCc1nc(C)c2c(=O)nc(-c3cc(S(=O)(=O)N4CCN(CC)CC4)ccc3OCC)[nH]n12 [Vardenafil citrate] (stock concentration (mM, diluted 1:100): 7.2)  -0.19
6. CN1[C@@H]2CC[C@H]1C[C@@H](OC(=O)c1c[nH]c3ccccc13)C2 [Tropisetron hydrochloride] (stock concentration (mM, diluted 1:100): 7.7)  -0.89
7. Cc1ccnc2c1NC(=O)c1cccnc1N2C1CC1 [Viramune] (stock concentration (mM, diluted 1:100): 10)  -1.29
8. O=C1C(c2c(O)[nH]c3ccccc23)=Nc2ccccc21 [Indarubicin] (stock concentration (mM, diluted 1:100): 10)  -1.62
